V-ATPase pH = regulators of yeast V-ATPase proton pumping, primary screen, pHLuorin cytosolic pH fluorescence. S. cerevisiae. response, % at 10 µM. 350,000 tested, 0.37% active. AID 504577, 2011; in the data active = response mostly above about 7.3%, no sharp cut-off; inactive = mostly below about 5.4%; also: actives read high
HSV replic up = enhancers of HSV replication in host cells, fold increase, host cell viability; HSV replication augmentation in cells; maximum fold increase; 220,000 tested, 0.005% active; AID 1956, 2009; in the data active = maximum fold increase above about 1.5; inconclusive = no clear call, values can overlap the other calls; tested in PC3 cells
H9c2 protect = cardioprotection against H2O2-induced cell death, primary screen, uHTS, H9c2 cells, ATPLite luminescence | H9c2 cardiomyocytes, H2O2 injury protection, 2 h | protection from H2O2 cell death, % at 20 µM | 360,000 tested, 0.63% active | AID 588492, 2011;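 active = compounds giving at least 50% protection of heart cells from peroxide-induced death in the single-dose screen, raw or plate-pattern-corrected value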;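 also: 0% = DMSO wells with peroxide and 100% = DMSO wells without peroxide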
MIN6 prolif = inducers of MIN6 beta-cell proliferation, primary screen, ATP luminescence, uHTS; proliferation, % at 10 µM; 330,000 tested, 0.29% active; MIN6 cells proliferation, ATPlite luminescence, 48 h; cells starved in 0.2% serum; 100% = growth in 10% serum;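 active = compounds whose signal lies at least 3.5 SD above the mean of all wells on their plate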;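 also: 0% = DMSO-treated cells in low-serum medium and 100% = 10% serum control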
pCIP destab = p/CIP-EGFP fusion destabilizers, primary screen, fluorescence, F442A cells | Q05BA5 | 16 h | decrease of EGFP signal, % at 10 µM | 290,000 tested, 0.01% active;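 active = EGFP signal decrease of at least 30% at 10 µM or well 3 SD below plate mean, unless failing retest; inactive = the rest, including hits failing retest or dose response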
Yeast superoxide = reduction of superoxide in aged yeast, primary screen, HTS. S. cerevisiae aged cells, superoxide DHE fluorescence; stronger effect = lower value. superoxide response (% of plate mean), % at 10 µM. 330,000 tested, 0.18% active. AID 2690, 2010;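 active = superoxide response under a set limit, about three screen SD below normal, cut at about 65% in these data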;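 also: yeast aged for seven days with compound at 30 °C before DHE staining; 100% = average MFI of all compound-treated wells on the plate with controls excluded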
V-ATPase pH SP = yeast V-ATPase proton pumping modulators, confirmation, S. cerevisiae, pH-sensitive GFP, second cherry-pick; shares compounds with V-ATPase pH; S. cerevisiae pHLuorin cytosolic pH, V-ATPase proton transport; response, % at 10 µM; 980 tested, 2% active; AID 602197, 2012; in the data active = response above about 24%;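 also: plate controls were vehicle wells for no effect and positive control wells for full effect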
Numbers without * were called inactive. Rows were chosen to be rich in hits. Some 1.4% of all compounds tested hit in one or more screens of this group.

For CCOC(=O)c1[nH]c2c(c1-c1ccccc1)C(=O)CC(c1ccc(OCC)cc1)C2 (configuration not stated) the results were V-ATPase pH 11.3*, H9c2 protect 2.1, MIN6 prolif -3.7, pCIP destab 1.1, Yeast superoxide 99.5 and V-ATPase pH SP -5.9.
Cc1ccc(S(C)(=O)=O)cc1C(=O)N1CC(C(N)=O)Oc2ccccc21 (configuration not stated) was read as V-ATPase pH 0.0, H9c2 protect 1.9, MIN6 prolif 1.1, pCIP destab -4.7 and Yeast superoxide 101.4.
For COc1ccc(/C=N/NC(=O)C2c3ccccc3-c3ccccc32)cc1 the results were V-ATPase pH 26.6*, HSV replic up inactive, H9c2 protect -7.2, MIN6 prolif -1.8, pCIP destab -3.1, Yeast superoxide 88.0 and V-ATPase pH SP 0.4.
COc1ccc(NC(=S)N2CCN(C/C=C/c3ccccc3)CC2)c(OC)c1 was read as V-ATPase pH 12.3*, HSV replic up inactive, H9c2 protect -5.1, MIN6 prolif -2.7, pCIP destab 0.5, Yeast superoxide 95.6 and V-ATPase pH SP -0.7.
Cc1cc(C)n(CC(=O)Nc2ccccc2)n1 was read as V-ATPase pH 10.7*, HSV replic up inactive, H9c2 protect 1.8, MIN6 prolif -1.7, pCIP destab 0.6, Yeast superoxide 102.5 and V-ATPase pH SP 3.3.
O=C(NCC1(N2CCCCC2)CCCCC1)c1ccc(S(=O)(=O)N2CCCC2)cc1 was read as V-ATPase pH 7.8*, HSV replic up inactive, H9c2 protect -4.8, MIN6 prolif -0.4, pCIP destab 8.7, Yeast superoxide 77.2 and V-ATPase pH SP -6.5.
For Cc1nn(-c2ccccc2)c(Cl)c1/C=N/NC(=O)c1[nH]ncc1Br the results were V-ATPase pH -0.1, H9c2 protect -15.1, MIN6 prolif -4.0, pCIP destab 7.6 and Yeast superoxide 88.8.
`O=C(CSc1ccc2c(c1)OCCO2)N1CCN(c2ccccc2)CC1` gave V-ATPase pH -3.2, H9c2 protect -0.4, MIN6 prolif 5.2 and Yeast superoxide 126.8.
Screening CCOC(=O)C1=C(C)NC(C)=C(C(=O)OCC)C1C(=O)OCC(=O)N1CCc2ccccc2C1 returned V-ATPase pH 11.6*, HSV replic up inactive, H9c2 protect -5.3, MIN6 prolif 3.9, pCIP destab 3.1, Yeast superoxide 120.7 and V-ATPase pH SP -2.1.
Screening Cn1c(=O)c2c(nc(SCC(=O)N3CCc4ccccc43)n2Cc2ccccc2)n(C)c1=O returned pCIP destab -2.2.
For O=C(NNS(=O)(=O)c1ccccc1[N+](=O)[O-])c1ccccc1Cl the results were V-ATPase pH 11.8*, HSV replic up inactive, H9c2 protect -4.8, MIN6 prolif -2.3, pCIP destab -6.4, Yeast superoxide 116.1 and V-ATPase pH SP -1.7.
O=C(Cc1c(Cl)cccc1Cl)OCC(=O)N1CCc2ccccc2C1 was read as V-ATPase pH 0.9, HSV replic up inactive, H9c2 protect 0.7, MIN6 prolif -0.5, pCIP destab -5.8 and Yeast superoxide 98.2.
For COC(=O)C1CCN(C2CN(Cc3ccc(F)cc3)S(=O)(=O)C2)CC1 (configuration not stated) the results were H9c2 protect 4.7.
Nc1cnn(C2OC(CO)C(O)C2O)c(=O)n1 (configuration not stated) was read as V-ATPase pH 7.8*, HSV replic up inactive, H9c2 protect 1.3, MIN6 prolif 0.0, pCIP destab 30.9, Yeast superoxide 84.7 and V-ATPase pH SP 3.0.
For CN(CC(=O)Nc1ccc(N2CCOCC2)cc1)C(=O)CC(c1ccccc1)c1ccccc1 the results were V-ATPase pH 11.7*, HSV replic up inactive, H9c2 protect -3.7, MIN6 prolif -0.2, pCIP destab 3.8, Yeast superoxide 105.9 and V-ATPase pH SP 2.4.
Screening COc1ccc(C2C3=C(CC(C)(C)CC3=O)Oc3ncn4nc(-c5ccccc5)nc4c32)cc1 (configuration not stated) returned V-ATPase pH 12.2*, H9c2 protect 22.3 and V-ATPase pH SP -1.1.
O=C(O)c1cc(-c2ccc(Cl)c(Cl)c2)n(-c2ccc(F)cc2)n1 was read as V-ATPase pH 12.5*, H9c2 protect -3.9, MIN6 prolif -2.4, pCIP destab -3.6, Yeast superoxide 99.9 and V-ATPase pH SP 1.2.
For C=CCN1C(=O)c2ccc(C(=O)N(CC)CC(=O)Nc3ccc(OC)cc3)cc2C1=O the results were V-ATPase pH 1.2, H9c2 protect -1.4, MIN6 prolif -0.3 and Yeast superoxide 107.9.
`N#Cc1c(-c2ccccc2)c(-c2ccccc2)n(Cc2ccco2)c1NC(=O)c1cccs1` gave V-ATPase pH 9.7*, HSV replic up inconclusive, H9c2 protect 12.0, MIN6 prolif -3.3, pCIP destab 5.2, Yeast superoxide 102.1 and V-ATPase pH SP -5.5.
Screening Cc1cc(C)c(C(=O)COC(=O)C2CCN(c3ccc(C(F)(F)F)cn3)CC2)c(C)c1 returned V-ATPase pH 8.6*, H9c2 protect -11.0, MIN6 prolif -4.3, Yeast superoxide 74.8 and V-ATPase pH SP -0.1.
For O=C(/C=C/c1ccccc1)NCCS(=O)(=O)N1CCN(c2ccccc2)CC1 the results were V-ATPase pH 6.5*, H9c2 protect -5.2, MIN6 prolif 5.0, Yeast superoxide 105.5 and V-ATPase pH SP 1.2.
For Cc1c(NC(=O)c2cccc(NC(=O)COc3ccccc3C#N)c2)c(=O)n(-c2ccccc2)n1C the results were V-ATPase pH 14.6*, H9c2 protect 4.3, MIN6 prolif -5.8 and V-ATPase pH SP -0.5.
COc1ccc(N(CC(=O)N/N=C/c2cc(Br)c(C)o2)S(=O)(=O)c2ccc(NC(C)=O)cc2)cc1 was read as V-ATPase pH 10.7*, HSV replic up inactive, H9c2 protect 7.5, MIN6 prolif -0.9, pCIP destab -1.4, Yeast superoxide 92.8 and V-ATPase pH SP -2.4.
`CCN(CC)C(=S)Oc1ccc(Cl)cc1Cl` gave V-ATPase pH 6.0, HSV replic up inactive, H9c2 protect 2.5, MIN6 prolif -1.7, pCIP destab -0.3 and Yeast superoxide 102.7.
`COC(=O)C(C)Oc1ccc(Cl)c(CN2OCC(C)(C)C2=O)c1` (configuration not stated) gave V-ATPase pH -1.9, H9c2 protect 8.5, MIN6 prolif -0.6 and Yeast superoxide 113.0.
O=C(CCC(=O)c1ccc(F)cc1)NCC1(N2CCCCC2)CCCCC1 was read as V-ATPase pH -1.1, H9c2 protect -0.2, MIN6 prolif -4.9, Yeast superoxide 85.4 and V-ATPase pH SP -1.6.
For COc1ccc(CNC(=O)c2coc(=O)c3ccccc23)c(OC)c1 the results were V-ATPase pH -1.5, HSV replic up inactive, H9c2 protect 1.3, MIN6 prolif -0.8, pCIP destab -8.6 and Yeast superoxide 104.5.
